# Screens deposited in PubChem BioAssay by National Center for Advancing Translational Sciences (NCATS).
# JMJD2A Tudor inh: qHTS Assay for Inhibitors of JMJD2A-Tudor Domain. AID 504339, 2011. AlphaScreen JMJD2A-Tudor / H3K4me3 peptide binding. Lysine-specific demethylase 4A (Homo sapiens), O75164. actives 4.4% (n = 390,000). Potency, µM (top dose mostly 114 µM), inactives show at the top dose activity change, negative = inhibition, most hits filed as inhibitors; further: on the % scale 0 is the no-effect control and ±100 the full control effect; nearly all actives have a fitted effect of over 50% in size
# HP1b chromo inh: HTS for Inhibitors of HP1-beta Chromodomain Interactions with Methylated Histone Tails; Chromobox protein homolog 1 (Homo sapiens), P83916; AlphaScreen HP1-beta / biotin-H3K9me3 peptide binding; Potency, µM (top dose mostly 114 µM), inactives show at the highest dose activity change, negative = inhibition, actives largely listed as inhibitors; actives 0.56% (n = 390,000); AID 540317, 2011; further: nearly all actives have a fitted effect of over 70% in size
#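 Compound inhibition of the preformed complex between 50 nM HP1-beta and 50 nM biotinylated H3K9me3 peptide was read by AlphaScreen. Buffer was PBS pH 7.4 with 0.01% Tween-20. Incubations ran 30 min at room temperature, with 10 ug/mL donor/acceptor beads.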
# G9a block: qHTS Assay for Inhibitors of Histone Lysine Methyltransferase G9a; Potency, µM (top dose mostly 102 µM), for the others: top-dose activity, negative = inhibition, usual class: inhibitors; actives 8.8% (n = 350,000); G9a H3K9 monomethylation, AlphaScreen, 2 h; further: on the % scale 0 is the no-effect control and ±100 the full control effect; nearly all actives have a fitted effect of over 75% in size
#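 Compounds were preincubated with 20 nM G9a for 15 min, after which biotinylated H3K9 peptide (500 nM) and SAM (20 uM) started a 2 h room-temperature reaction. Monomethylated product was quantified by antibody-based AlphaScreen chemiluminescence.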
# BAZ2B block: qHTS Assay for Inhibitors of BAZ2B; Bromodomain adjacent to zinc finger domain protein 2B (Homo sapiens), Q9UIF8; AlphaScreen BAZ2B-H3K14Ac peptide displacement; Potency, µM (series often up to 114 µM), for inactives: at the top dose activity change, negative = inhibition, usual class: inhibitors; actives 4.4% (n = 360,000); further: on the % scale 0 is the no-effect control and ±100 the full control effect; nearly all actives have a fitted effect of over 60% in size
#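 Complex of BAZ2B and biotin-H3K14Ac (50 nM apiece) forms over 30 min at RT, then faces library compounds up to 110 uM for another 30 min; AlphaScreen beads added, 20 min dark incubation, luminescence read.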
# L3MBTL1 inh: qHTS Assay for the Inhibitors of L3MBTL1; AlphaScreen L3MBTL1–H3K9me1 peptide binding; Potency, µM (highest dose often 57.1 µM), for inactives: at the highest dose activity, negative = inhibition, hits mostly inhibitors; actives 0.66% (n = 230,000); AID 485360, 2010; further: on the % scale 0 is the no-effect control and ±100 the full control effect; nearly all actives have a fitted effect of over 60% in size
# Target sequence (Q9Y468 whole entry, looked up): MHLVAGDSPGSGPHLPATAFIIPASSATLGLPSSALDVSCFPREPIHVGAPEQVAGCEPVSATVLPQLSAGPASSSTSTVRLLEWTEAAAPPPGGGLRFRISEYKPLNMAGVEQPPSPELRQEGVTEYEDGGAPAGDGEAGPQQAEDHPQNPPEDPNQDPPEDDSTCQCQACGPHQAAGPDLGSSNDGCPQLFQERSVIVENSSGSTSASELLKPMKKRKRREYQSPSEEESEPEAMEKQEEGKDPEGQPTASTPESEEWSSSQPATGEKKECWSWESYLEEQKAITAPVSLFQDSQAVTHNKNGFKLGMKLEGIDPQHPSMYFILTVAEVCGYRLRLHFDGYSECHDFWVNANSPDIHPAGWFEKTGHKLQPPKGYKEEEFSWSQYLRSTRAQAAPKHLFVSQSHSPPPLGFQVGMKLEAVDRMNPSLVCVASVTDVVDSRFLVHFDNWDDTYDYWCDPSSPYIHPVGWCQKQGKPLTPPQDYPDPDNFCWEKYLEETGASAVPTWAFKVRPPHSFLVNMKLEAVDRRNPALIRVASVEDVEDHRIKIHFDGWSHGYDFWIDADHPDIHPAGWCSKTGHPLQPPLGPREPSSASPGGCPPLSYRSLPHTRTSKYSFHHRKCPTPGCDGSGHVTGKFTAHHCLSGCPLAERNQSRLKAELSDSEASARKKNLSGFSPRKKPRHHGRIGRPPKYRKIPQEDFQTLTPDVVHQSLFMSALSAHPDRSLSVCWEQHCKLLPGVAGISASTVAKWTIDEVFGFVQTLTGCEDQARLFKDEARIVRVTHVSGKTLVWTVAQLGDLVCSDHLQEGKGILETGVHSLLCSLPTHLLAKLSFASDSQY
#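 L3MBTL1 (50 nM) pre-complexed 30 min with biotinylated H3(1-15)K9me1 peptide (75 nM), then compounds added for 30 min at room temperature; AlphaScreen streptavidin donor/nickel chelate acceptor beads (10 ug/mL final) read after 30 min dark incubation.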
# Sfp inh: qHTS Assay for Inhibitors of Bacillus subtilis Sfp phosphopantetheinyl transferase (PPTase); 4'-phosphopantetheinyl transferase ffp (Bacillus subtilis), Q9F4F7; Biochemical Sfp PPTase activity, qHTS; Potency, µM, for inactives: largest response in the series, negative = inhibition, hits mostly inhibitors; actives 3.5% (n = 310,000); AID 1490, 2009;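 further: the enzyme is Sfp with the accession as filed and its product quenches rhodamine fluorescence; 0% = enzyme reaction without inhibitor and -100% = no enzyme wells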
#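 Fluorescence-quenching assay: 15 nM Sfp-PPTase preincubated 15 min at room temperature with compound, then 5 uM rhodamine-CoA and 12.5 uM BHQ-2-labelled YbbR peptide added. Fluorescence (ex 525/em 598 nm) read at start and after 30 min; difference gives rate.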
# The depositor's hits bear a star; ? = inconclusive; . = not tested or not shown; ! = repeats disagree; [ ] = dose if it differs, or a comment. A selection: hits, their analogues and other compounds. The true share with any hit is near 12%. The call rests on the fitted dose curve; in most records, active means well fitted curve in the direction sought with a large enough effect; inconclusive means small, poorly fitted or top-dose-only effect, or another doubt; inactive means no such curve, though single readings can be large; an effect the other way counts as inactive or inconclusive. Potency means the concentration at half of the fitted maximal effect.
SMILES,JMJD2A Tudor inh,HP1b chromo inh,G9a block,BAZ2B block,L3MBTL1 inh,Sfp inh
COc1cccc(NC(=O)CSc2nnc(-c3cccc(OC(C)C)c3)n2N)c1,56.2µM*,42.5%,25.1µM*,4.0%,-3.6%,1.6%
COc1ccc(OC)c(NC(=O)NNC(=O)c2cc3occc3[nH]2)c1,1.6%,54.0%,50.1µM*,?,.,-0.7%
CSc1ccc(CNc2ccccn2)cc1,-24.0%,4.1%,44.7µM*,-10.1%,-3.6%,0.5%
Cc1ccc(NC(=O)COc2coc(CN3CCN(c4ccccc4)CC3)cc2=O)cc1,-8.2%,22.1%,5.7%[0.501 µM],7.6%,-13.2%,.
CNS(=O)(=O)c1cn(CC(=O)N2CCN(c3cccc(C)c3C)CC2)cc1S(=O)(=O)NC,-14.1%,23.3%,-19.2%[59 µM],-12.6%,.,.
Cc1cc(C)c2sc(NC(=O)c3ccc(S(=O)(=O)N4CCOCC4)cc3)nc2c1,-3.2%,21.3%[57 µM],2.9%[59 µM],-1.7%,.,.
CCc1cccc(N2C(=O)CSC23C(=O)N(Cc2ccccc2F)c2ccccc23)c1 (stereo unspecified),-17.6%,39.3%,-30.8%[59 µM],-17.5%,.,.
COC(=O)c1ccc(OCCCCN2CC(C)OC(C)C2)cc1 (stereo unspecified),11.2µM*,?,2.82µM*,79.4µM*,15.6%,56.2µM*
COc1c(N2CCN[C@H](C)C2)c(F)cc2c(=O)c(C(=O)O)cn(C3CC3)c12,-17.3%,9.6%,.,-0.4%,.,3.3%
C=CCN1C(=O)C2(NNc3ccccc3O2)c2ccccc21 (stereo unspecified),?,-7.4%,15.8µM*,?,.,?
CCC(C(=O)Nc1cccc(C(=O)O)c1C)c1ccccc1 (stereo unspecified),-7.2%,14.1%,-10.6%,-38.1%,1.1%[11.4 µM],12.7%
COc1ccc(C(=O)Nc2nncs2)cc1S(=O)(=O)N1CCOCC1,-11.9%,2.8%,56.2µM*,10.3%,.,13.3%
CN1CCN(c2ccc(CNS(=O)(=O)Cc3ccc(Cl)cc3)cc2)CC1,-15.7%,34.1%,?,8.7%,4.47µM*,-5.2%
Cc1ccccc1C(=O)Nc1nnc(SCc2cc(=O)c3c(C)ccc(C)c3[nH]2)s1,-31.5%,19.6%[57 µM],7.7%[59 µM],56.2µM*,.,.
CCc1ccc(NS(=O)(=O)c2c(-c3ccccc3)csc2C(=O)OC)cc1,-10.3%,15.4%,10.1%[59 µM],-8.8%,.,.
COc1ccc(CNCC(O)COCc2cccs2)cc1 (stereo unspecified),1.58µM*,-56.4%,?,?,6.3%,-10.7%
CC1(C)CC1C(=O)Nc1ccc([N+](=O)[O-])cc1Br (stereo unspecified),-18.8%,-5.9%,-21.5%,1.2%,-5.2%,-0.8%
CCOC(=O)c1ccccc1NC(=O)CCOc1ccccc1,98.0%,170.6%,37.6%[59 µM],128.4%,.,.
CC(=O)c1ccc(N2CCN(C(=O)c3cccs3)CC2)c(F)c1,-4.7%,30.5%,31.5%,-2.2%,-3.8%,5.3%
COc1ccc(Br)cc1CNC(=O)Nc1cccs1,-18.5%,3.7%,?,-0.3%,.,50.1µM*
CN(NC1CC(=O)N(c2ccccc2)C1=O)c1ccccc1 (stereo unspecified),-11.4%,56.2%,?,-10.1%,-2.0%,44.7µM*
COc1ccccc1C(=O)NC(=O)CSc1nc(C)cs1,-4.1%,28.1%,50.1µM*,-0.2%,-5.7%,.
CC(C)C[C@@H](NC(=O)[C@@H](Cc1ccccc1)NC(=O)c1cnccn1)B(O)O,.,.,1.3%[12.7 µM],.,.,31.2%
Cc1ccc(-n2c(C)cc(C(=O)CSc3nncs3)c2C)cc1,?,-8.9%,?,-65.0%,-10.5%,?
O=C(CCl)c1ccc2[nH]c(=O)oc2c1,-23.2%,47.1%,44.7µM*,?,-9.0%,-14.7%
SMILES,JMJD2A Tudor inh,HP1b chromo inh,G9a block,BAZ2B block,L3MBTL1 inh,Sfp inh
COc1ccc(-c2c(C#N)c(N)nc3c2CCC3)cc1,0.7%,37.5%,12.0%,22.1%,.,12.2%
COc1ccc(CNC(=O)CCCc2nnc3n(C(C)C)c(=O)c4sccc4n23)cc1,-16.5%,28.6%,-8.8%[59 µM],-24.1%,.,.
FC(F)(F)c1ccccc1NC(=S)N/N=C1\CC2CC=CC12 (stereo unspecified),-37.2%,?,17.8µM*,70.8µM*,45.8%,-28.9%
Cc1ccc(C)c(S(=O)(=O)N2CCN(CC(=O)NC(=O)NCc3ccco3)CC2)c1,50.1µM*,?,-32.7%,-24.9%,-10.0%,6.9%
CN(CC(=O)NCc1ccco1)S(=O)(=O)c1cccc2cccnc12,-12.4%,37.3%,70.8µM*,-7.8%,.,-10.6%
O=C(NNC(=S)NCC1CCCO1)c1cccc(S(=O)(=O)N2CCOCC2)c1 (stereo unspecified),-10.2%,20.2%,50.1µM*,-3.3%,5.8%,26.8%
COc1ccc(C(=O)/C(=C/c2cccs2)c2nc3ccccc3o2)cc1,44.7µM*,?,?,-32.9%,.,-6.5%
COc1ccc(-c2nc(S(=O)(=O)c3ccc(C)cc3)c(NCc3ccccc3)o2)cc1,?,16.1%,11.2µM*,-27.4%,.,.
CN1CCc2nc3ccccc3c(C(=O)OCC(=O)N(CCC#N)c3ccccc3)c2C1,-12.7%,28.9%,22.4µM*,?,-8.0%,-8.8%
Cc1cccc(-n2cc(CN3CCN(c4ccccn4)CC3)c(-c3cccc(F)c3)n2)c1,-9.0%,47.8%,-3.0%,-20.0%,-13.4%,2.4%
CCn1c(C)c(C2N3CC4(C)CN2CC(C)(C3)C4=O)c2ccccc21 (stereo unspecified),-25.8%,-2.0%,-36.8%[59 µM],-20.2%,.,.
O=C(OCC#CCSc1nnc(-c2cccc3ccccc23)o1)c1ccncc1,-6.1%,.,.,.,.,.
CC(=O)NCCNc1nc(-c2cccnc2)nc2ccccc12,.,.,-42.6%[0.501 µM],.,.,17.1%
Cc1ccc(S(=O)(=O)N(C)S(=O)(=O)c2ccc(C#N)cc2)cc1,.,.,44.7µM*,-1.9%,.,2.4%
N=c1sccn1CC(=O)Nc1cc(S(=O)(=O)N2CCCCC2)ccc1Cl,-14.5%,7.3%,.,-4.5%,4.5%,3.5%
